# Measurements: PubChem BioAssay AID1508602 (The Scripps Research Institute Molecular Screening Center, 2020)
# Hit rate of the full screen: of about 650,000 compounds, about 6,800 (1%) were called active. The full list was thinned out, with actives kept by preference. Values without a mark were called inactive. Cut-off read from the data, not from the text of the source: active = activation above about 4.9%; inactive = the rest.
# Molecular target: G-protein coupled receptor 151 (Homo sapiens) (UniProt Q8TDV0)
# Sequence (Q8TDV0 whole entry, looked up): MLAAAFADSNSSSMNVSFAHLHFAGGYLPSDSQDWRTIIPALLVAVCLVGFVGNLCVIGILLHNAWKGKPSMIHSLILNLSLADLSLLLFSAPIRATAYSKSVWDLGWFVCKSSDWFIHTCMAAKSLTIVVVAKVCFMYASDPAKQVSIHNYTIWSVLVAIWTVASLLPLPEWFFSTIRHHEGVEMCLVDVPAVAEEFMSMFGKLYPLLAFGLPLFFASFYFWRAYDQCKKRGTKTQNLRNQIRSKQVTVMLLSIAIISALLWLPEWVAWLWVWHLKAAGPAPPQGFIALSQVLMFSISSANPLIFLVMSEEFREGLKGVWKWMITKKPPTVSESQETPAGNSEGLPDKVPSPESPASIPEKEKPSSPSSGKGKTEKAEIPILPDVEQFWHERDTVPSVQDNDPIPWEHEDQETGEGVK
# Assay: activates the human receptor GPR151, primary screen, cell-based, PathHunter beta-arrestin, luminescence (AID 1508602);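 note: 0% = median of compound wells and 100% = cells with positive control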
# Conditions: PathHunter beta-arrestin GPR151 cells, at 11.2 µM, active compounds read high
row,SMILES,activation
1,CCN(CC)c1nc(Nc2ccccc2)nc(Nc2ccc(NC(C)=O)cc2)n1,-0.926%
2,COc1ccc2c(Cl)c(C(=O)Nc3ccc(N(C)C(C)=O)cc3)sc2c1,0.165%
3,O=S(=O)(c1ccc2c(c1)CCCC2)N1CCOC(c2ccccc2)C1 (configuration not stated),-1.43%
4,COc1ccc(C(=O)Nc2sc3c(c2C(N)=O)CCCC3)cc1,5.12% (active)
5,Fc1ccc(C2Oc3ccc(Cl)cc3C3CC(c4cccs4)=NN32)cc1 (configuration not stated),0.238%
6,CCC(CC)C(=O)N1CCN(Cc2nc3sc(C)c(C)c3c(=O)[nH]2)CC1,5.71% (active)
7,COc1ccc(N2CCN(c3ncnc4c3c(-c3ccccc3)cn4-c3ccc(C)cc3)CC2)cc1,-2.7%
8,COc1ccc2cc(C#N)c(SC)nc2c1,0.673%
9,CCOc1ccc(S(=O)(=O)c2c[nH]c3cc(OC)c(OC)cc3c2=O)cc1,0.157%
10,O=[N+]([O-])c1ccc(Nc2nc(Cl)nc(NCCN3CCOCC3)n2)cc1,3.01%
11,O=C(O)c1ccc(-c2nc(-c3cccs3)c(-c3cccs3)[nH]2)cc1,1.43%
12,COc1cccc(NC(=O)N2CCc3nc(-c4ccncc4)nc(N4CCCCC4)c3C2)c1,-2.11%
13,Cc1cc(NC(=O)CSc2nnc3c(n2)[nH]c2ccc(S(=O)(=O)N4CCOCC4)cc23)no1,-0.982%
14,Cn1c(SCC(=O)NC(Cc2ccccc2)C(=O)O)nnc1-c1ccncc1 (configuration not stated),-0.851%
15,CCCNc1nc(N2CCOCC2)nc2cc(OC)c(OC)cc12,-0.145%
16,O=C(N/N=C/c1ccccc1O)c1cc(-c2ccc(Cl)cc2)n[nH]1,-0.397%
17,COc1cc2ccccc2cc1C(=O)Nc1nc2ccc3ccccc3c2s1,-1.09%
18,O=C(NC(=S)Nc1ccc(-c2nc3ncccc3o2)cc1)c1ccc(I)cc1,-0.544%
19,COc1ccc(C2=NN(C(=O)CSc3nnc(CNC(=O)c4ccc(S(=O)(=O)N(C)C)cc4)n3C)C(c3ccc(C)cc3)C2)cc1 (configuration not stated),1.11%
20,Cc1nc(C)c(-c2csc(Nc3ccc(Br)cc3)n2)s1,-0.252%
21,CCc1ccc(NC(=O)CN2C(=O)CSC(C)C2=O)cc1 (configuration not stated),-0.109%
22,O=C(C1CC1)N1CC[C@H]2[C@H](CCCN2C/C=C/c2ccco2)C1,0.174%
23,CCn1c(SCC(=O)Nc2ccccc2Cl)nnc1-c1ccccc1N,0.603%
24,COCC(=O)NC(C)c1nnc(SCc2ccccc2C)n1C (configuration not stated),-0.733%

row,SMILES,activation
1,CC1C(=O)NC(=O)N1c1ccc(Cl)cc1 (configuration not stated),2.6%
2,CCN(CC)c1nc(Nc2cc(OC)c(OC)c(OC)c2)nc(Nc2nc3ccccc3n2C)n1,-0.32%
3,COc1ccc(Br)cc1C(=O)NCC1COc2ccccc2O1 (configuration not stated),5.44% (active)
4,Cc1sc(NC(=O)CN(C(=O)c2cccc(F)c2)C2CCCC2)c(C(N)=O)c1C,0.439%
5,O=C1CC[C@@H](CN(Cc2ccccn2)Cc2nc(-c3ccc4c(c3)OCO4)no2)N1,-0.5%
6,COc1ccc(C2CC(c3ccccc3)n3ncnc3N2)cc1 (configuration not stated),-0.25%
7,COc1ccc(CCNC(=S)NCc2cc(C)n(C)n2)cc1OC,14.1% (active)
8,CSCCC(NC(C)=O)C(=O)OCC(=O)Nc1nnc(C(C)C)s1 (configuration not stated),-1.34%
9,CCN1CCN(c2cc(Nc3cccc(OC)c3)c3c4c(onc24)-c2ccccc2C3=O)CC1,-1.99%
10,COc1ccc(C(=O)NNC(=O)c2cccc(Cl)c2)cc1OC,1.28%
11,Cc1ccc(NC(=O)C2CCCN(S(=O)(=O)c3ccc4c(c3)oc(=O)n4C)C2)cc1C (configuration not stated),-0.645%
12,C=CCSc1nc2c(c(=O)n1CC1CCCC1)C1(CCCC1)Cc1ccccc1-2,0.419%
13,O=C(c1cc([N+](=O)[O-])ccc1NC1CCCCC1)N1CCOCC1,9.09% (active)
14,COc1ccccc1N=Cc1cccc(O)c1O,-0.891%
15,COc1cc(S(=O)(=O)NCCN2CCOCC2)ccc1Br,-1.15%
16,Fc1ccccc1OCCSc1nc2ccccc2o1,4.92% (active)
17,COCC1CCN(C(=O)c2cc(COc3ccc4ncccc4c3)on2)C1 (configuration not stated),2.98%
18,Cc1ccccc1-n1c(C)cn2c3c(=O)n(CC(N)=O)c(=O)n(C)c3nc12,0.26%
19,C=CCN(c1ccc(C(=O)Nc2cc(C)cc(C)c2)cc1)S(C)(=O)=O,-0.236%
20,Cc1ccc(NC(=O)CSc2nnc(-c3ccc(N)cc3)n2C)cc1Cl,5.78% (active)
21,Cc1ccc(-n2cc(-c3ccccc3)c3c(N4CC(C)OC(C)C4)ncnc32)cc1 (configuration not stated),7.76% (active)
22,CCOc1cc(CNCc2c(C(=O)O)n(CC)c3cc(OC)ccc23)ccc1OC,-1.01%
23,O=C(NCCN1CCOCC1)C(=O)NCC1OCCCN1S(=O)(=O)c1ccccc1 (configuration not stated),-0.042%
